Hits are enriched below; roughly 2.3% of the tested compounds scored in any of these assays.
Pf Dd2 growth: P. falciparum Dd2 growth inhibition; SYBR Green, 72 h; stronger effect = lower value; 94,000 compounds, 2.3% hits; AID 1159554; activity change, % at 10 µM; in the data active means activity change below about -80%
C diff growth: inhibitors of Clostridium difficile growth. Clostridium difficile clinical isolate growth, OD600, 24 h; stronger effect = lower value. 86,000 compounds, 0.25% hits. AID 1259249. growth activity, negative = inhibition, % at 16 µg/mL (by protocol);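 active means mean growth activity at or below -80% and every replicate also at or below -80%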;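 further: 0% = DMSO wells and -100% = levofloxacin 16 µg/mL wells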
The depositor's hits bear a star; ? = inconclusive; . = no result given; ! = not active in a repeat.

SMILES	Pf Dd2 growth	C diff growth
C[C@@H]1CN([C@@H](C)CO)S(=O)(=O)c2ccc(C3=CCCCC3)cc2O[C@@H]1CN(C)C(=O)C1CCOCC1	16	-3
COCC(=O)N1CC2(C1)[C@H](c1ccc(-c3cccc(C)c3)cc1)[C@H](CO)N2C(=O)C1CC1	-51	-7
COc1ccc2c3c(n(C)c2c1)[C@@H](CO)N(Cc1ccccc1F)CC31CN(C(=O)C2CCCC2)C1	-58	8
O=S(=O)(c1ccc(F)cc1)N1CCCCN2[C@H](CO)[C@H](c3ccc(-c4ccccc4)cc3)[C@H]2C1	-71	43
C[C@H](CO)N1C[C@H](C)[C@H](CN(C)S(=O)(=O)c2ccc(C#N)cc2)OCc2ccccc2-c2c(n(C)c3ccccc23)C1=O	-88*	.
COc1ccc(S(=O)(=O)N(C)C[C@@H]2OCCCC[C@H](C)Oc3ccc(NS(=O)(=O)c4ccc(F)cc4)cc3C(=O)N([C@@H](C)CO)C[C@H]2C)cc1	-44	5
N#C[C@@H]1[C@H](c2ccccc2/C=C/c2ccccc2)[C@H](CO)N1S(=O)(=O)c1ccc(F)cc1	-91*	91
COc1ccc(NC(=O)Nc2ccc3c(c2)C(=O)N([C@H](C)CO)C[C@H](C)[C@@H](CN(C)Cc2ccc(Cl)c(Cl)c2)OCCCC[C@@H](C)O3)cc1	-1	0
COc1cccc(C#Cc2cnc3c(c2)C(=O)N([C@@H](C)CO)C[C@H](C)[C@@H](CN(C)C(=O)C2CCCCC2)O3)c1	-86*	24
Cc1ccc(S(=O)(=O)Nc2ccc3c(c2)C(=O)N([C@@H](C)CO)C[C@H](C)[C@@H](CN(C)Cc2ccc(C(=O)Nc4ccccc4N)cc2)OCCCC[C@@H](C)O3)cc1	-92*	29
C[C@@H]1CN([C@H](C)CO)C(=O)c2cc(N(C)C)ccc2O[C@@H](C)CCCCO[C@H]1CN(C)S(=O)(=O)c1ccc(Cl)cc1	-84*	-4
C[C@H]1CCCCO[C@@H](CN(C)Cc2ccccc2)[C@@H](C)CN([C@@H](C)CO)C(=O)c2cc(NC(=O)Nc3ccc4c(c3)OCO4)ccc2O1	-86*	-3
O=C(C[C@H]1C[C@@H]2c3cc(NC(=O)C4CCOCC4)ccc3O[C@@H]2[C@H](CO)O1)NCc1ccncc1	12	-5
CNC(=O)C[C@@H]1CC[C@H]2[C@@H](COC[C@H](O)CN2C(=O)Nc2ccc(Cl)c(Cl)c2)O1	-4	-4
C[C@@H]1CCCCO[C@H](CN(C)C(=O)Nc2ccc(C(F)(F)F)cc2)[C@@H](C)CN([C@@H](C)CO)C(=O)c2cc(NC(=O)c3ccncc3)ccc2O1	-63	3
O=C(C[C@@H]1CC[C@H]2[C@@H](COC[C@H](O)CN2C(=O)Nc2ccc(F)cc2)O1)NC1Cc2ccccc2C1	-3	.
CO[C@@H]1CN(C)C(=O)c2cc(NS(=O)(=O)c3cccc(Cl)c3)ccc2OC[C@@H](C)NC[C@H]1C	0	.
CO[C@@H]1CN(C)C(=O)c2cc(NC(C)=O)ccc2OC[C@@H](C)N(Cc2ccc(F)cc2)C[C@@H]1C	17	-3
O=C(C[C@H]1CC[C@H]2[C@@H](COC[C@H](O)CN2C(=O)Nc2ccc(C(F)(F)F)cc2)O1)NC1Cc2ccccc2C1	-30	-90*!
C[C@@H]1CCCCO[C@@H](CN(C)C(=O)Nc2ccc(C(F)(F)F)cc2)[C@H](C)CN([C@@H](C)CO)C(=O)c2cc(NC(=O)Nc3ccccc3)ccc2O1	-28	-7
Fc1ccccc1-c1ccc(C2[C@@H]3CN(Cc4ccccc4)C[C@H]2N3)cc1 (stereo partly drawn)	-32	-98*
C[C@@H]1CCCCO[C@@H](CN(C)C(=O)Nc2cccc3ccccc23)[C@@H](C)CN([C@@H](C)CO)C(=O)c2cc(NC(=O)C3CCCCC3)ccc2O1	-90*	18
OC[C@@H]1CC[C@@H]2O[C@H](CCc3ccc(-c4ccc(F)cc4)cc3)[C@H](n3cc(C4CC4)nn3)C[C@@H]2O1	-78	-9
C[C@H](CO)N1C[C@H](C)[C@H](CN(C)C(=O)C2CCCCC2)Oc2ncc(-c3ccccc3)cc2C1=O	-29	-4
Cc1ccc(S(=O)(=O)N(C)C[C@@H]2OCCCC[C@H](C)Oc3ccc(NS(=O)(=O)c4ccc(F)cc4)cc3C(=O)N([C@@H](C)CO)C[C@@H]2C)cc1	-47	3
SMILES	Pf Dd2 growth	C diff growth
C[C@@H]1CN([C@H](C)CO)C(=O)c2cccc(NC(=O)CCCCCC(=O)Nc3ccccc3N)c2O[C@H]1CN(C)Cc1ccc(C(F)(F)F)cc1	-92*	-10
COc1cccc(C#Cc2cnc3c(c2)C(=O)N([C@H](C)CO)C[C@@H](C)[C@H](CN(C)C(=O)C2CCCCC2)O3)c1	-68	22
CC(=O)N(C)C[C@@H]1Oc2cc(C#Cc3ccccc3F)ccc2S(=O)(=O)N([C@H](C)CO)C[C@@H]1C	-46	-20
COc1ccccc1C#Cc1ccc([C@H]2[C@@H](CO)N(C(=O)C3CCCCC3)[C@H]2C#N)cc1	-91*	-3
N#Cc1ccc(-c2ccc3c(c2)[C@H]2[C@H](CCN2Cc2ccc4c(c2)OCO4)[C@H](CO)N3)cc1	-57	-96*
COCc1cn(CC[C@H]2CC[C@H](NC(=O)Nc3ccc(OC)cc3)[C@H](CO)O2)nn1	-17	6
C[C@@H]1CN([C@@H](C)CO)C(=O)c2c(c3ccccc3n2C)-c2ccccc2CO[C@H]1CN(C)S(=O)(=O)c1ccc(C(F)(F)F)cc1	-89*	45
Cc1noc(C)c1S(=O)(=O)N(C)C[C@H]1OCCCC[C@@H](C)Oc2ccc(NC(=O)Nc3ccc(F)cc3)cc2C(=O)N([C@H](C)CO)C[C@@H]1C	-5	-7
CC(C)CC#Cc1ccc2c(c1)O[C@@H](CN(C)Cc1cccc(F)c1)[C@H](C)CN([C@@H](C)CO)S2(=O)=O	-84*	5
N#Cc1ccc(-c2ccc3c(c2)[C@@H]2[C@@H](CCN2C(=O)C2CC2)[C@@H](CO)N3)cc1	6	2
C[C@H]1CCCCO[C@H](CN(C)S(=O)(=O)c2ccc(Cl)cc2)[C@@H](C)CN([C@@H](C)CO)C(=O)c2cc(NC(=O)c3ccccc3)ccc2O1	-81*	8
CO[C@@H]1CN(C)C(=O)c2ccc(NC(C)=O)cc2OC[C@H](C)N(Cc2cc(F)ccc2F)C[C@H]1C	-2	1
CCCNC(=O)C[C@H]1CC[C@@H]2[C@H](COc3ccc(NC(=O)Nc4ccccc4)cc3C(=O)N2C)O1	-6	1
COc1ccc(S(=O)(=O)N(C)C[C@H]2OCCCC[C@H](C)Oc3ccc(NS(=O)(=O)c4ccc(F)cc4)cc3C(=O)N([C@@H](C)CO)C[C@H]2C)cc1	-80	-2
N#C[C@@H]1[C@@H](c2ccc(C3=CCCC3)cc2)[C@@H](CO)N1C(=O)NC1CCCC1	27	-6
CN1c2ccc(-c3ccccc3)cc2[C@H]2[C@H](CCN2S(=O)(=O)c2ccccc2F)[C@H]1CO	-3	1
CN1C(=O)c2cc(NC(=O)c3ccc(F)c(F)c3)ccc2OC[C@@H]2O[C@H](CC(=O)N[C@@H]3CCN(Cc4ccccc4)C3)CC[C@@H]21	.	1
COc1cccc(-c2ccc([C@H]3[C@@H](CO)N4CCCCN(CC5CC5)C[C@@H]34)cc2)c1	6	6
C[C@H]1CN([C@@H](C)CO)C(=O)c2cc(C#Cc3cccc(F)c3)cnc2O[C@@H]1CN(C)C(=O)c1ccccc1F	?	7
COc1cccc(C#Cc2cnc3c(c2)C(=O)N([C@@H](C)CO)C[C@@H](C)[C@H](CN(C)C(=O)C2CCOCC2)O3)c1	-55	3
COc1ccccc1NC(=O)N[C@@H]1CC[C@@H](CC(=O)NCc2ccc(Cl)c(Cl)c2)O[C@@H]1CO	1	3
CN1CCN(C(=O)C[C@@H]2CC[C@@H]3[C@H](COC[C@@H](O)CN3CC3CCCCC3)O2)CC1	13	.

Screening data deposited in PubChem by Broad Institute.
